Test results published in PubChem BioAssay (NCATS).
Records with an inconclusive call do not appear. Where a call stands in place of a potency, no number is given. Activity calls are given as the source filed them. Unless noted, calls come from the whole dose curve; as a rule, active = well fitted curve in the direction sought with a large enough effect; inconclusive = small, poorly fitted or top-dose-only effect, or another doubt; inactive = no such curve, though single readings can be large; an effect the other way counts as inactive or inconclusive.

Tests used:
[1] = qHTS for differential inhibitors of proliferation of Plasmodium falciparum line HB3 (AID 1886); conditions: Potency: Plasmodium falciparum HB3 proliferation inhibition; series mostly up to 28.7 µM;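 note: parasites grown with compound for 72 h before SYBR Green readout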; note: potency is the fitted concentration of half-maximal effect
[2] = target: Ferritin light chain (Equus caballus) (UniProt P02791); assay: qHTS Validation Assay for Identification of Novel General Anesthetics (AID 2323); conditions: horse apoferritin, anesthetic-site fluorescent probe displacement; series mostly up to 76.9 µM
Sequence of Ferritin light chain (Equus caballus) (P02791 2-175 limits assumed): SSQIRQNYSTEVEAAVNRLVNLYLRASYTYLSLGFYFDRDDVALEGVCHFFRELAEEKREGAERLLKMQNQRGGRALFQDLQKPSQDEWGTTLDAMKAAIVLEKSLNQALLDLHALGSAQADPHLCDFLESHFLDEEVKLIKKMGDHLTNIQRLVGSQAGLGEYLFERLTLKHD
Procedure, shortened: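 Horse-spleen apoferritin (10 uM) in PBS with 50% saturated 1-aminoanthracene; compounds pin-transferred, 10 min at room temperature. Fluorescence read at 380/535 nm, normalized to free 1-AMA and 1-AMA/apoferritin values; four-parameter Hill fit.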

[3] = target: ATP-dependent DNA helicase Q1 (Homo sapiens) (UniProt P46063); assay: qHTS Validation Assay for Inhibitors of RecQ-Like Dna Helicase 1 (RECQ1) (AID 2353); conditions: recombinant RECQ1 helicase DNA unwinding assay; series mostly up to 25.6 µM
Sequence of ATP-dependent DNA helicase Q1 (Homo sapiens) (P46063 whole entry, looked up): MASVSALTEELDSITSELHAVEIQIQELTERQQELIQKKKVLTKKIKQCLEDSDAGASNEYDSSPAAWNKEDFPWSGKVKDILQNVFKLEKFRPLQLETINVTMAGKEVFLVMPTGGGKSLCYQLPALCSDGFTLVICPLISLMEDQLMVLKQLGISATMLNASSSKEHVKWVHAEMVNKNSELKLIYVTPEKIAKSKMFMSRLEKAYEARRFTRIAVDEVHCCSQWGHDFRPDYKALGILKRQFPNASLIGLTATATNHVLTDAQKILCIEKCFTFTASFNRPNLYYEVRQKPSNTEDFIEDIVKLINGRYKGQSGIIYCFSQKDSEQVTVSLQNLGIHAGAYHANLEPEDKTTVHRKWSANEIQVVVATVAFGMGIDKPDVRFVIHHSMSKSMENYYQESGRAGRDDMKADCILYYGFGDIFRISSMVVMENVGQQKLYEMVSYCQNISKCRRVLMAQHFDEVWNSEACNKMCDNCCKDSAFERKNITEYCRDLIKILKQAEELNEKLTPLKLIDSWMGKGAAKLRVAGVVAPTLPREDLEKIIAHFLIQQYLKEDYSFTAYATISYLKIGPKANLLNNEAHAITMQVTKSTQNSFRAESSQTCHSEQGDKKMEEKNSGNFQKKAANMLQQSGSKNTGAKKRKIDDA
Procedure, shortened: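 50 nM RECQ1T1 preincubated 15 min with compound in Tris pH 8.0 buffer with MgCl2, DTT, Tween-20 and 2.5 ug/ml poly(dI-dC); started with 200 nM TAMRA/BHQ-2 forked duplex and 2 mM ATP. Unwinding read as fluorescence (525/598 nm), two reads 2 h apart.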

[4] = Cytometric Cell-Based qHTS for Inhibitors of the mTORC1 Signaling Pathway in MEF (Tsc2-/-, p53-/-) Cells (AID 2660); conditions: mTORC1 pathway cytometry; series mostly up to 38.3 µM; note: potency is the fitted concentration of half-maximal effect
Procedure, shortened: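 Immunofluorescence qHTS of rpS6 Ser235/236 phosphorylation: MEFs (Tsc2-/-, p53-/-) treated 24 h, 37 C, in DMEM + 10% FBS. Alexa-488 signal normalized to PI count, referenced to rapamycin (7.5 nM) and DMSO; PI cell number recorded for viability.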

[5] = High Content Imaging Cell-Based qHTS for Inhibitors of the mTORC1 Signaling Pathway in MEF (Tsc2-/-, p53-/-) Cells (AID 2666); conditions: series mostly up to 38.3 µM;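 note: percent of cells scored positive for phospho-rpS6 Ser235/236 immunostaining by imaging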; note: potency is the fitted concentration of half-maximal effect
Procedure, shortened: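 Phospho-rpS6 (Ser235/236) immunofluorescence, normalized and scored as % positive cells using rapamycin and DMSO controls, was read in empty-vector Tsc2-/-, p53-/- MEFs after 24 h compound exposure at 37 C; propidium iodide counted cells.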

[6] = High Content Imaging Cell-Based qHTS for Inhibitors of the mTORC1 Signaling Pathway in MEF Cells (AID 2667); conditions: series mostly up to 38.3 µM; note: potency is the fitted concentration of half-maximal effect
Procedure, shortened: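 WT MEFs (Tsc2-/-, p53-/- re-expressing Tsc2), in DMEM + 10% FBS, were treated with compound for 24 h at 37 C. Cells were then fixed and stained for phospho-rpS6 Ser235/236 with propidium iodide as cell count. Values are % positive cells, with thresholds set against rapamycin-treated cells.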

[7] = Cytometry Cell-Based qHTS for Inhibitors of the mTORC1 Signaling Pathway in MEF cells (AID 2668); conditions: mTORC1 pathway readout; series mostly up to 38.3 µM;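 note: Tsc2-/- p53-/- mouse embryonic fibroblasts stably re-expressing wild-type Tsc2; percent cells positive for phospho-rpS6 Ser235/236 relative to propidium iodide stain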
Procedure, shortened: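 MEFs (Tsc2-/-, p53-/- stably expressing WT Tsc2) treated 24 h at 37 degree Celsius, fixed, stained with Alexa-488 anti-phospho-rpS6 Ser235/236 and propidium iodide; Acumen laser scanning. Reported as % positive cells, phospho-S6 normalized to PI.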

[8] = Validation screen for inhibitors of Lassa infection (AID 463096; calls by dose curve; note: potency is the fitted concentration of half-maximal effect); conditions: Lassa virus infection, cell-based; series mostly up to 46.1 µM
[9] = Validation screen for small molecules that induce DNA re-replication in MCF 10A normal breast cells (AID 463097); conditions: MCF 10A cells, DNA re-replication phenotype imaging; series mostly up to 46.1 µM; note: nearly all actives have a fitted effect of over 60% in size; note: potency is the fitted concentration of half-maximal effect
Procedure, shortened: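 MCF 10A cells exposed to compound 48 hr at 37 C, 5% CO2, then Hoechst-stained 40 min. Laser-scanning imaging of nuclear DNA content (405 nm ex, 500-530 nm em); re-replication scored as rise in nuclei with elevated fluorescence intensity.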

[10] = target: Ubiquitin carboxyl-terminal hydrolase 2 (Homo sapiens) (UniProt O75604); assay: qHTS Validation Assay for Inhibitors of Ubiquitin-specific Protease USP2a Using CHOP2 as the Reporter (AID 463106); conditions: USP2a cleavage of CHOP2 reporter, enzymatic; series mostly up to 38.3 µM
Sequence of Ubiquitin carboxyl-terminal hydrolase 2 (Homo sapiens) (O75604 whole entry, looked up): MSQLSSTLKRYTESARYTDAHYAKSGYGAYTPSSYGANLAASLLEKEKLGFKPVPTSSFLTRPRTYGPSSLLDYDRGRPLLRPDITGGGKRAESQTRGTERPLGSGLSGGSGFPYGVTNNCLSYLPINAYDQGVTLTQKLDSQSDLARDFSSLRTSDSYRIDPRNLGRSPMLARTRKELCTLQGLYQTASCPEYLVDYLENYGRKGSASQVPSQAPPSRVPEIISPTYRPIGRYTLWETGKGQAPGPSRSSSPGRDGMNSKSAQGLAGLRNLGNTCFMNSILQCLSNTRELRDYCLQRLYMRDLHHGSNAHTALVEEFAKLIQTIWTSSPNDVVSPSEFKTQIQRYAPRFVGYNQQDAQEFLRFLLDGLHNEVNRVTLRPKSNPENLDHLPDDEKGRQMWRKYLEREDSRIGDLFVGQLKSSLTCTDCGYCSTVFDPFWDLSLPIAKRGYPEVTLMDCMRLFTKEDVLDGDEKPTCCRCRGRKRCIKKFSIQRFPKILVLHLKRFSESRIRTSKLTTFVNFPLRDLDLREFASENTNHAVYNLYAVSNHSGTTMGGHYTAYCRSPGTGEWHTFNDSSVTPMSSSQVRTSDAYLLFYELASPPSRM
Procedure, shortened: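 USP2 core (10 nM final) was preincubated with compound 30 min at RT in pH 8.0 Tris/CaCl2/beta-ME/CHAPS buffer. Ub-CHOP2 and reporter substrate (25 nM final each) were then added, with fluorescence (Ex 485/Em 531) read after 60 min. Data were normalized to NEM full inhibition and fitted to concentration-response curves.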

[11] = target: DNA polymerase III PolC-type (Bacillus subtilis (strain 168)) (UniProt P13267); assay: qHTS Validation Assay for the Inhibitors of DNA Replication in Gram-Positive Bacteria (AID 485295); conditions: Gram-positive bacterial DNA replication assay; series mostly up to 57.1 µM;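 note: PicoGreen fluorescence of double-stranded DNA made on primed circular M13 template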
Sequence of DNA polymerase III PolC-type (Bacillus subtilis (strain 168)) (P13267 whole entry, looked up): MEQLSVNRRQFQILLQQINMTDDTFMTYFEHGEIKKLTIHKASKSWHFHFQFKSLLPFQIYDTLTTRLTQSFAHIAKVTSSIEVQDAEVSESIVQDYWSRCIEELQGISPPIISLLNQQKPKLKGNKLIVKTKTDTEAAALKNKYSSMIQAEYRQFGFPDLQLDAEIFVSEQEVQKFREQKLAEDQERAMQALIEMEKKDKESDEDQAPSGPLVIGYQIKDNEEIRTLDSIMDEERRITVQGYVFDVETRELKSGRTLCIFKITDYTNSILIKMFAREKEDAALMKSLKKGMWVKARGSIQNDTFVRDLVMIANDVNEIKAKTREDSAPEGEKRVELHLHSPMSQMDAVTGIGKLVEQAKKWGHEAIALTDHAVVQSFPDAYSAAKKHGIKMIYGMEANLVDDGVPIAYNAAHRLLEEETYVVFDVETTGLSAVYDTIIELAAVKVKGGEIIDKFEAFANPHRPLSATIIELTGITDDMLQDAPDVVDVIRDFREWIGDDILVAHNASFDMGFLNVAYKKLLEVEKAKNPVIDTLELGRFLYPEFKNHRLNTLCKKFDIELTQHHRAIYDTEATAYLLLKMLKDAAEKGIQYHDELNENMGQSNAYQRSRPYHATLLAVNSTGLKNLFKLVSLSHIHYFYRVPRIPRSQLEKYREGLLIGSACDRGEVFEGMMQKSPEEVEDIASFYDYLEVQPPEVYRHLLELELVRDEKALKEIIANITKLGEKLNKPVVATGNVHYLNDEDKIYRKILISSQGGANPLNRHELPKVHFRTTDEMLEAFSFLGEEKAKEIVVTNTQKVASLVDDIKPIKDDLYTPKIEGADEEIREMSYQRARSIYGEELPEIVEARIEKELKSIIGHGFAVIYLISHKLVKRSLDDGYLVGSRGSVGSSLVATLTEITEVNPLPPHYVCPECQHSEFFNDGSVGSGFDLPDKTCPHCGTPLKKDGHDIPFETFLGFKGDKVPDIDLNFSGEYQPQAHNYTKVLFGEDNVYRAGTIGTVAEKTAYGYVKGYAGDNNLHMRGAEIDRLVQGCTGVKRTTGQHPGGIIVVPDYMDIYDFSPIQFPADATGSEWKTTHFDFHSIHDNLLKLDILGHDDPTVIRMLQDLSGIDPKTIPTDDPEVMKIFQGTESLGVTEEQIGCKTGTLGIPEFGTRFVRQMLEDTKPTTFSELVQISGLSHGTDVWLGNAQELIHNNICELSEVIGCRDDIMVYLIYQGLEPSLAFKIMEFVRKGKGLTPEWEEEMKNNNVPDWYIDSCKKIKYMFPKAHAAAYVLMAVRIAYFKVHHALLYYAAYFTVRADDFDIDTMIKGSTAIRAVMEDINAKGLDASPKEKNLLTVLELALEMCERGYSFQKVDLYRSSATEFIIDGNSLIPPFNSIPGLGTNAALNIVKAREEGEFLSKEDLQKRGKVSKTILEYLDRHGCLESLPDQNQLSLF
Procedure, shortened: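 Reconstituted B. subtilis Pol III holoenzyme (PolC, beta clamp, SSB, primase) preincubated with compound, then M13Gori single-stranded circular template with dNTPs/NTPs added; room temperature reaction. Stopped with EDTA/PicoGreen; dsDNA fluorescence read, EDTA as full-inhibition control.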

[12] = target: Tumor susceptibility gene 101 protein (Homo sapiens) (UniProt Q99816); assay: qHTS Validation Assay for Iinhibitors of HIV-1 Budding by Blocking the Interaction of PTAP/TSG101 (AID 485342; calls by dose curve); conditions: TSG101-PTAP binding, fluorescence polarization, 4-point titration; series mostly up to 115 µM
Sequence of Tumor susceptibility gene 101 protein (Homo sapiens) (Q99816 whole entry, looked up, the tested form may be a part): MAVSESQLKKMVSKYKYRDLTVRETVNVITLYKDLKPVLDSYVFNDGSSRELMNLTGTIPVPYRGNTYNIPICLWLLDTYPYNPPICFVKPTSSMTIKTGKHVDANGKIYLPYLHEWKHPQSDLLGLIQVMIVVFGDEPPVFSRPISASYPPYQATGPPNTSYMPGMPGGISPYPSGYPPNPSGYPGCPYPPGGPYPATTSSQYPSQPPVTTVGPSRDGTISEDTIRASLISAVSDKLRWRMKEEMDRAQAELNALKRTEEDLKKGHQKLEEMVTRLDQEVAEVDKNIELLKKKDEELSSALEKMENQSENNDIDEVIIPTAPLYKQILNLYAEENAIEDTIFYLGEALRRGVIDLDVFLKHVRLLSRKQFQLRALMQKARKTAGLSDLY
Procedure, shortened: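 Tsg101 binding domain (10 uM) with FITC-labeled PTAP peptide (50 nM) in HEPES pH 7.5 buffer, 20 min at r.t. with compounds. Binding measured by fluorescence polarization.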

[13] = qHTS Validation Assay to Find Inhibitors of Chronic Active B-Cell Receptor Signaling (AID 485345; active = well fitted curve in the direction sought with a large enough effect in the main read-out, with a control signal flat, not every such curve was filed as active); conditions: ABC-DLBCL cells, chronic BCR signaling reporter, CBG luciferase; series mostly up to 46.1 µM
Procedure, shortened: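 TMD8 ABC-DLBCL cells stably carrying doxycycline-inducible IkappaBalpha–green luciferase fusion plus unfused red luciferase; compounds 46 uM to 3 nM, 4 h at 37C with doxycycline. Corrected green/red luminescence ratio normalized to 10 uM MG-132 and basal cell wells; curves fitted.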

[14] = target: Beta-2 adrenergic receptor (Homo sapiens) (UniProt P07550); assay: qHTS validation assay of beta-arrestin-biased ligands of beta2-adrenergic receptor (AID 485366); conditions: cell-based beta-arrestin recruitment to ADRB2, qHTS; series mostly up to 46.1 µM
Sequence of Beta-2 adrenergic receptor (Homo sapiens) (P07550 whole entry, looked up): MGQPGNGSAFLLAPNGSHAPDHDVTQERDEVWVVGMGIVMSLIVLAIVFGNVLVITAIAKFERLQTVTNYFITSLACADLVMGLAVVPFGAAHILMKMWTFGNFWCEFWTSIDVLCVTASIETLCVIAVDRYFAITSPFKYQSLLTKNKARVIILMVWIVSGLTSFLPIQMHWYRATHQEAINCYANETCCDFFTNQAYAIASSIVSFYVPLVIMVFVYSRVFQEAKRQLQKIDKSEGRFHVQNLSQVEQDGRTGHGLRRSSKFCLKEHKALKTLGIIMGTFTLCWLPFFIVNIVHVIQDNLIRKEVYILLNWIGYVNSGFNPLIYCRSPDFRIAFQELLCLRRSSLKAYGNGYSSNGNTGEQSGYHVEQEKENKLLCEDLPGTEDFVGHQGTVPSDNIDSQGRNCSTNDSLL
Procedure, shortened: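 Arrestin-recruitment (Tango) reporter: ligand-bound beta2-AR recruits beta-arrestin, releasing tTA, which upregulates luciferase. Titrations of up to 46 microM incubated 18 hr at 37 degrees C before luminescent readout.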

[15] = target: ATP-dependent 6-phosphofructokinase (Trypanosoma brucei brucei) (UniProt O15648); assay: qHTS Validation Assay to Find Inhibitors of T. brucei phosphofructokinase (AID 485368); conditions: T. brucei PFK enzyme assay, qHTS 7-point titration; series mostly up to 57.5 µM
Sequence of ATP-dependent 6-phosphofructokinase (Trypanosoma brucei brucei) (O15648 whole entry, looked up): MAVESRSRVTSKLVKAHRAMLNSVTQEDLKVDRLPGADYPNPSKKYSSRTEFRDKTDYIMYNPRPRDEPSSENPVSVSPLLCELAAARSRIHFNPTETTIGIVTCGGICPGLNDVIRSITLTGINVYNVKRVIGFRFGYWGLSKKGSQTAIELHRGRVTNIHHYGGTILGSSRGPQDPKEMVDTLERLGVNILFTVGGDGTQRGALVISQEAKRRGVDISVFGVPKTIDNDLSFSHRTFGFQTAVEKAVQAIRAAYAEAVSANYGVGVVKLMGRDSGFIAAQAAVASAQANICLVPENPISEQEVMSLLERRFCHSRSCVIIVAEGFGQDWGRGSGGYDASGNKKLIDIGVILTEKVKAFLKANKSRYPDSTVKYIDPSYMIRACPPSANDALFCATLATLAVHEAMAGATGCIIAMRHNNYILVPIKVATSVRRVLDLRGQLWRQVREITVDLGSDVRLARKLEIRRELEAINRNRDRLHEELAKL
Procedure, shortened: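 Steps: substrate mix (0.5 mM F6P, 0.1 mM ATP, MgCl2, TEA pH 8.0); compound; 1.25 nM T. brucei PFK; 45 min RT; ATP depletion 10 min; ADP-to-ATP detection 10 min; luminescence read; curve fitting and classification.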

[16] = target: RecQ-like DNA helicase BLM (Homo sapiens) (UniProt P54132); assay: qHTS Validation Assay for Inhibitors of Bloom's syndrome helicase (BLM) (AID 2364); conditions: BLM helicase DNA unwinding, fluorescence, in vitro; series mostly up to 57.1 µM
Procedure, shortened: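 50 nM BLM preincubated 15 min at room temperature with compound in pH 8.0 Tris buffer containing 2.5 ug/ml poly(dI-dC); started with 200 nM TAMRA/BHQ-2 forked duplex and 2 mM ATP (final). Unwinding read as TAMRA fluorescence increase, two reads 2 h apart.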

| SMILES | Potency [1] | outcome [2] | Potency [3] | Potency [4] | Potency [5] | Potency [6] | Potency [7] | Potency [8] | Potency [9] | Potency [10] | Potency [11] | outcome [12] | Potency [13] | outcome [14] | Potency [15] | Potency [16] |
| --- | --- | --- | --- | --- | --- | --- | --- | --- | --- | --- | --- | --- | --- | --- | --- | --- |
| C=CCN1CCC23c4c5ccc(O)c4O[C@H]2C(=O)CC[C@@]3(O)C1C5 (some centres undefined) | inactive | inactive | inactive | inactive | inactive | inactive | inactive | inactive | inactive | inactive | inactive | inactive | inactive | inactive | inactive |  |
| NC(=O)c1cc(N2CC2)c([N+](=O)[O-])cc1[N+](=O)[O-] | inactive | inactive | inactive | inactive | inactive | inactive | inactive | inactive | inactive | inactive | inactive | inactive | inactive | inactive | inactive |  |
| CCn1cnc2c(Nc3cccc(Cl)c3)nc(N[C@@H]3CCCC[C@@H]3N)nc21 | 8.91 µM (active) | inactive | inactive |  | 18.5 µM (active) |  |  |  | 3.55 µM (active) | inactive | inactive | inactive |  | inactive | inactive |  |
| CP(=O)(O)C1=CCNCC1 | inactive | inactive | inactive | inactive | inactive | inactive | inactive | inactive | inactive | inactive | inactive | inactive | inactive | inactive |  |  |
| O=[N+]([O-])c1ccc2nc(N3CCNCC3)ccc2c1 | 12.6 µM (active) | inactive | inactive | inactive | inactive | inactive | inactive |  |  | inactive | inactive | inactive |  | inactive |  |  |
| COc1cc(CC(C)N)c(OC)cc1I (centres undefined) | inactive | inactive | inactive | inactive | inactive |  | inactive | inactive | inactive | inactive | inactive | inactive | inactive | inactive | inactive |  |
| NNC(=O)c1ccc(O)cc1 | inactive | inactive | inactive | inactive | inactive | inactive | inactive | inactive |  | inactive | inactive | inactive |  | inactive |  |  |
| N[C@@H](CCl)C(=O)O | inactive | inactive | inactive | inactive | inactive | inactive | inactive | inactive |  | inactive | inactive | inactive | inactive | inactive | inactive |  |
| CN1C2CCC1CC(OC(c1ccccc1)c1ccc(Cl)cc1)C2 (centres undefined) | 2.24 µM (active) | inactive | inactive |  |  |  |  | 8.91 µM (active) |  |  |  |  |  |  |  | inactive |
| Oc1ccc2c3c1O[C@H]1c4oc5ccccc5c4C[C@@]4(O)C(C2)N(CC2CC2)CCC314 (some centres undefined) | 11.2 µM (active) | inactive | inactive | inactive | inactive |  |  | 7.94 µM (active) |  | inactive | inactive | inactive | inactive | inactive | inactive |  |
| CNc1ccc2oc(C[C@H]3O[C@@]4(CC[C@H]3C)O[C@H]([C@H](C)C(=O)c3ccc[nH]3)[C@H](C)C[C@H]4C)nc2c1C(=O)O | 1.26 µM (active) | inactive | inactive | 14.7 µM (active) | 2.61 µM (active) |  |  | 7.08 µM (active) | 1.58 µM (active) | inactive | inactive | inactive |  | inactive |  |  |
| NC(Cc1ccc(N(CCCl)CCCl)cc1)C(=O)O (centres undefined) | 12.6 µM (active) | inactive | inactive | inactive | inactive |  | inactive | 8.91 µM (active) |  | inactive | inactive | inactive |  | inactive | inactive |  |
| CN1CC[C@@]2(C)c3cc(O)ccc3N(C)C12 (some centres undefined) | 8.91 µM (active) | inactive | inactive | inactive | inactive | inactive |  |  |  | inactive | inactive | inactive | inactive | inactive |  |  |
| CC(N)Cc1c[nH]c2ccc(OCc3cccs3)cc12 (centres undefined) | 11.2 µM (active) | inactive | inactive | inactive | inactive | 13.1 µM (active) |  | inactive |  | inactive | inactive | inactive | inactive | inactive | inactive |  |
| C[Se]C[C@H](N)C(=O)O | inactive | inactive | inactive | inactive | inactive | inactive | inactive | inactive |  | inactive | inactive | inactive | inactive | inactive | inactive |  |
| C[N+]1(C)CCN(c2ccccc2)CC1 | inactive | inactive | inactive | inactive | inactive |  | inactive | inactive | inactive | inactive | inactive | inactive |  | inactive |  |  |
| CCCN(CCC)[C@H]1CCc2c(F)ccc(O)c2C1 | 1.41 µM (active) | inactive | inactive | inactive | inactive | inactive | inactive | inactive | inactive | inactive | inactive | inactive | inactive | inactive | inactive |  |
| C[C@H](N)CN1CCc2ccc(Br)cc21 | 11.2 µM (active) | inactive | inactive | inactive | inactive |  | inactive |  |  | inactive | inactive | inactive |  | inactive |  | inactive |
| CN1C2CCC1CC(OC(c1ccccc1)c1ccccc1N)C2 (centres undefined) | 10 µM (active) | inactive | inactive | inactive | inactive | inactive |  | inactive | inactive | inactive | inactive | inactive | inactive | inactive | inactive |  |
| CCCN(CCC)CCc1ccc(O)c(O)c1 | 11.2 µM (active) | inactive | inactive | inactive | inactive | inactive | inactive | inactive | inactive | inactive | inactive | inactive | inactive | inactive |  |  |
